# NPC1 promoter act: activates the NPC1 promoter | 320,000 compounds, 2.4% hits | Potency, µM (highest dose often 9.22 µM), for inactives: at the highest dose activation, usual class: activators | Huh7 NPC1 promoter luciferase reporter, 24 h; also: % of control where 0% means no effect; nearly all actives have a fitted effect of over 60% in size
#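 Luciferase expression driven by the NPC1 promoter was measured in stably transfected Huh7 cells after a 24 h compound incubation, using a luciferase reagent and a luminescence read.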
# FLuc counter: inhibits or activates purified firefly luciferase, miR-21 counter-screen | purified FLuc, Km substrates, luminescence inhibition | Potency, µM (highest dose often 57.5 µM), for inactives: at the highest dose activity change, negative = inhibition, actives largely listed as inhibitors | P08659 | 360,000 compounds, 6.9% hits;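 also: plate controls were vehicle for no effect and reference inhibitor for full effect; nearly all actives have a fitted effect of over 55% in size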
# Target sequence (P08659 whole entry, looked up): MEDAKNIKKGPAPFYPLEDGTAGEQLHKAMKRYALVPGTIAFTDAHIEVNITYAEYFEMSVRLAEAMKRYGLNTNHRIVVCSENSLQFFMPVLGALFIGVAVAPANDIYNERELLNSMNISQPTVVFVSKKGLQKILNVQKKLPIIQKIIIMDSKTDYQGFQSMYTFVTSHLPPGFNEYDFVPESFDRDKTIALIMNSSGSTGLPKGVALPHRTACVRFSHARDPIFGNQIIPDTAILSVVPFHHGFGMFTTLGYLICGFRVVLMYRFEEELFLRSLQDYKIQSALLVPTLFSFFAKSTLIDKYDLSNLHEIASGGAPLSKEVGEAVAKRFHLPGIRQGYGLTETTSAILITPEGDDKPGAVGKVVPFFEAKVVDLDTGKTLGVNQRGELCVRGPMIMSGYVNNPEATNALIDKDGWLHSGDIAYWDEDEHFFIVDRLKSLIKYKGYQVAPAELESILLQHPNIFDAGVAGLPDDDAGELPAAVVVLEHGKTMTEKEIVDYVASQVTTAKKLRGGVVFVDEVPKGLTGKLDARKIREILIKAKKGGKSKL
#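 Purified P. pyralis luciferase, 10 nM final, with Km-level 10 uM D-luciferin and 10 uM ATP in 50 mM Tris acetate pH 7.5, 10 mM Mg acetate, 0.01% Tween-20, 0.05% BSA; 6-point qHTS titration about 60 µM downward; luminescence read.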
# Rab9 prom act: activators of Rab9 promoter. Huh7 Rab9 promoter-luciferase reporter, luminescence, 24 h. 320,000 compounds, 2.8% hits. AID 485297. Potency, µM (doses to about 9.22 µM), for inactives: at the top dose activation, negative = inhibition, most hits filed as activators; also: % of control where 0% means no effect; nearly all actives have a fitted effect of over 60% in size
#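 Using Huh7 cells stably transfected with Rab9 promoter–luciferase, compounds were incubated 24 h at 37 °C, 5% CO2; luciferase luminescence was read 10 min after reagent addition.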
# ELG1 genotox: genotoxicity induction in ELG1-luciferase HEK293T cells | HEK293T ELG1-luciferase reporter, luminescence, 16 h | Potency, µM (titrated, usually from 46 µM), for the others: top-dose activity change, positive = activation, actives largely listed as activators | 330,000 compounds, 1.3% hits | AID 504466; also: % of control where 0% means no effect; nearly all actives have a fitted effect of over 60% in size
#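 16 hr compound incubation (37 °C, 5% CO2) of HEK293T cells carrying luciferase-tagged ELG1; luciferase then measured by ONE-Glo luminescence after 30 min at RT.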
# ELG1 DNA repair: inhibitors of ELG1-dependent DNA repair in HEK293T cells | HEK293T ELG1-luciferase reporter, luminescence, 16 h; DNA damage induced by 5-fluorouridine | Potency, µM (titrated, usually from 46.1 µM), inactives show top-dose activity change, negative = inhibition, usual class: inhibitors | 330,000 compounds, 2.3% hits; also: % is scaled to controls: 0 for no effect and ±100 for the full control effect; nearly all actives have a fitted effect of over 55% in size
#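 Cells (2,000 per well) received 5-fluorouridine plus test compound or DMSO and were incubated 16 hr at 37 °C, 5% CO2. Luciferase activity was read by luminescence 30 min after ONE-Glo addition; signal suppression marked inhibition of damage-induced ELG1 function.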
# SMN2 splice up: enhancers of SMN2 splice variant expression; Potency, µM (series often up to 46.1 µM), for inactives: at the highest dose activity change, positive = activation, usual class: activators; 210,000 compounds, 2.8% hits; HEK293 SMN2-luciferase splicing reporter, luminescence, 30-36 h; also: % of control where 0% means no effect; nearly all actives have a fitted effect of over 55% in size
#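 HEK293 cells carry an SMN2 […]–luciferase reporter in which exon 7 inclusion puts luciferase in frame. Cells were plated 10-12 h before compound addition, then incubated 30-36 h at 37C. ONE-Glo luminescence was read; sodium butyrate at 4.5 mM final served as control.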
# * = called active by the depositor; ? = inconclusive; nt = no result given; [ ] = remark or other dose. An excerpt weighted towards active compounds, which were near 9.2% of everything screened. Calls follow the shape of the dose curve; as a rule, active = well fitted curve in the direction sought with a large enough effect; inconclusive = small, poorly fitted or top-dose-only effect, or another doubt; inactive = no such curve, though single readings can be large; an effect the other way counts as inactive or inconclusive. Potency is read from the fitted curve at half-maximal effect.
SMILES,NPC1 promoter act,FLuc counter,Rab9 prom act,ELG1 genotox,ELG1 DNA repair,SMN2 splice up
COc1ccc2c(c1)NC(=O)CC(c1ccccc1)=N2,?,?,26%,16µM*,?,-2%
CNc1cc(C)c(C#N)c2nc3ccccc3n12,-1%,4%,-1%,-6%,-10%,nt
COc1cccc(C(=O)Nc2cccc(-c3ccccc3)c2)c1,2%,21µM*,3%,1%,6%,nt
Cc1ccccc1NC(=O)c1sc(NC(=O)COc2ccccc2)c(C#N)c1C,-4%,2%,-6%,-9%,23µM*,-48%
COc1cc(SC)ccc1C(=O)OCC(=O)NCCC1=CCCCC1,0%,-5%,-2%,-9%,-4%,nt
Cc1cccc(NC(=O)CCNC(=O)c2ccc(Br)cc2)c1,27%,13µM*,?,?,?,nt
CCOC(=O)C1CCN(C(=O)c2cc(COc3ccc(F)cc3F)on2)CC1,2.8µM*,13µM*,2.8µM*,21µM*,?,nt
CC1=NN(c2ccccc2)C(=O)/C1=C\c1cn(-c2ccccc2)nc1C,-4%,?,-3%,2%,3%,5%
Cc1ccc(-n2cc(CN3CCN(c4ccccn4)CC3)c(-c3ccc(F)cc3)n2)cc1,-5%,15µM*,12%,-7%,-8%,nt
Cc1cc(=O)n2nc(N3CCC(C(=O)Nc4ccc(C(C)C)cc4)CC3)sc2n1,nt,-11%,nt,nt,nt,-8%
Cc1scc(C(=O)NNC(=O)CCC(=O)O)c1C,-7%,0%,-3%,0%,3%,nt
O=C(O)Cc1sc(-c2ccccc2)nc1-c1ccccc1,2%,?,2%,0%,12%,-2%
COc1cccc2cc(C(=O)Nc3ccc(C)cc3)c(=O)oc12,nt,0.38µM*,nt,nt,nt,14%
CCCCc1nc2c(c3c1C[C@H](C)OC3)CN(C(=O)c1cccnc1)CC2,nt,nt,nt,nt,nt,-6%[9.22 µM]
CC(=O)/C(N=Nc1ccc2c(c1)OCO2)=C(\C)O,2.8µM*,21µM*,3.5µM*,?,?,14µM*
O=C1C(C=Nc2ccc(F)cc2)=C(O)c2ccccc21,0.35µM*,0.27µM*,0.79µM*,?,?,nt
COc1ccc(CN(C)C(=O)c2cc(-c3ccc(OC)c(OC)c3)nc3ccccc23)c(OC)c1,-3%,1%,0%,7%,2%,nt
COc1ccccc1NC(=O)Nc1ccc2c(c1)CCC2,2.5µM*,3µM*,2.5µM*,13µM*,?,nt
COc1ccc(OC)c2sc(N3CCc4ccccc4C3)nc12,-1%,12µM*,24%,7%,18%,3%
O=C(/C=C/c1ccco1)NC1=NCCS1,2.2µM*,11µM*,2.5µM*,9.2µM*,?,8.9µM*
CCC(C)(C)C1CCC2(CC1)NC(=O)N(CC(=O)NC(C)CCc1ccccc1)C2=O (configuration not stated),-7%,0%,-5%,-5%,1%,nt
CCOC(=O)C1CCN(C(=O)CNC(=O)c2nn(-c3ccc(OC)c(OC)c3)c(=O)c3ccccc23)CC1,13%,4.8µM*,17%,-2%,4%,nt
Cc1nc(S(=O)(=O)N(C)c2ccccc2)c(C#N)c(C)c1Cl,-1%,1%,-5%,-12%,23µM*,-42%
Cc1cc(-c2cc(N)n(-c3ccccc3)n2)c(C)n1C1CCCC1,3.5µM*,6µM*,1.6µM*,?,?,1%
CC1CCN(c2oc(-c3ccccc3Cl)nc2C#N)CC1,?,11µM*,?,?,?,nt
COc1ccc2c(c1OC)C(=O)N1N=C(c3ccc(Br)cc3)CC21 (configuration not stated),3%,24µM*,7%,0%,?,-30%
COC(=O)c1sc(NC(=O)Cc2cccs2)nc1C,13%,?,27%,21µM*,?,?
COC(=O)C1CCN(C(=O)/C=C/c2ccccc2)CC1,1.4µM*,?,1µM*,14%,?,14µM*

# Screening results (PubChem)
